“And” between values parts separate entries of the source, which are not always exact repeats. Equal entries are not always repeated. Results filed as inconclusive are left out. A number with no mark means an inactive call. The source made the active and inactive calls. Calls follow the shape of the dose curve; as a rule, active = well fitted curve in the direction sought with a large enough effect; inconclusive = small, poorly fitted or top-dose-only effect, or another doubt; inactive = no such curve, though single readings can be large or run the other way.
% is scaled to controls: 0 for no effect and ±100 for the full control effect; potency is read from the fitted curve at half-maximal effect.

This experiment is described as follows: qHTS Assay for Identifying Gametocytocidal Compounds (AID 743244).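 As to max response: actives lower the fluorescent signal which means gametocytes are killed.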 Particulars: P. falciparum 3D7 stage III-V gametocytes, alamarBlue, 72 h; max response: hits give low values. The essentials: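 A resazurin-based viability read-out was applied to mature P. falciparum gametocytes: 72 h compound treatment, then 24 h dye incubation, with falling fluorescence signalling gametocytocidal effect.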
Turning to `CC(=O)OCCN1C(=O)c2c(C)nc3ccc(S(=O)(=O)N4CCOCC4)cc3c2C1=O`, the max response was 15.6%.
On the same count and under the same terms, in the case of `O=C(O)c1ccc2c(c1)nc(Nc1cccc(Cl)c1)c1ccncc12` it was 35.3%.
On to `CC[C@H](CO)Nc1nc(NCc2ccccc2)c2ncn(C(C)C)c2n1`, for which the max response is -4.23%.
`CC=C1NC(=O)[C@H]2CSSCCC=C[C@H](CC(=O)N[C@H](C(C)C)C(=O)N2)OC(=O)[C@H](C(C)C)NC1=O`: the Potency is 0.59 µM (active).
With `Nc1ccccc1NC(=O)c1ccc(CNc2nccc(-c3cccnc3)n2)cc1`, the Potency is 11.8 µM (active).
Still for that read-out and setting: in the case of `C#Cc1cccc(Nc2ncnc3cc(OC)c(OCCCCCCC(=O)NO)cc23)c1` it was 1.71 µM (active).
Same read-out and setting: to `Cc1[nH]c2ccccc2c1CCNCc1ccc(C=CC(=O)NO)cc1` belongs 1.18 µM (active).
Regarding `COc1ccc(CC2SC(=O)NC2=O)cc1C(=O)NCc1ccc(C(F)(F)F)cc1` (centres undefined), the max response was 16.4%.
On the same count and under the same terms, to `COc1ccc(OC)c(-c2nnc3ccc(-c4ccc(OC)c(O[C@@H]5CCOC5)c4)nn23)c1` belongs -15.7%.
As for `Cc1ccc(-c2ncn(-c3ccc(Nc4nccc(-c5cccc(N6CCOCC6)c5)n4)cc3)n2)cn1`, the Potency is 11.8 µM (active).
As for `CC(C)(O)CCc1ccc(OCc2cc(-c3cccc(OC(F)F)c3)c3ncccc3c2)cc1`, the max response is 9.3%.
On to `Cc1cn2c(-c3cn[nH]c3)cnc2c(Nc2ccc(C(=O)N3CCNCC3)cc2F)n1`, for which the Potency was 23.5 µM (active).
On the same count and under the same terms, to `CC(C)c1ccc(Cn2ccc3c4c(N)nc(NC5CC5)nc4ccc32)cc1` belongs 14.8 µM (active); to `COc1cc2c(Oc3ccc(NC(=O)C4(C(=O)Nc5ccc(F)cc5)CC4)cc3F)ccnc2cc1OCCCN1CCOCC1`, 18.7 µM (active); to `CN1CCC(CNc2ccc3ncc(-c4cccc(OC(F)(F)F)c4)n3n2)CC1`, 9.35 µM (active).
In the case of `CCC(=C(c1ccccc1)c1ccc(OCCN(C)C)cc1)c1ccccc1`, the max response is -26.2%.
Still for that read-out and setting: in the case of `Nc1nc(-c2nn(Cc3ccccc3F)c3ncccc23)nc(N)c1N1CCOCC1` it was -6.3%.
For the compound `CN(C)CCCN=c1c2ccccc2n(C)c2[nH]c(=O)n(C)c(=O)c12`, the Potency is 14.8 µM (active).
Turning to `Cc1ccc(C(=O)Nc2ccc(CN3CCN(C)CC3)c(C(F)(F)F)c2)cc1C#Cc1cnc2cccnn12`, the Potency was 18.7 µM (active).
Consider `O=c1c2ccccc2nc2n1CCc1c-2[nH]c2ccccc12`, for which the max response was 16.8%.
Same read-out and setting: to `COc1ccc(C=Cc2cc(OC)c(OC)c(OC)c2)cc1O` belongs 18.2%.
Consider `Cn1cc(-c2[nH]c3cc(NC(=O)[C@H](N)C4CCCCC4)cc4c3c2C=NNC4=O)cn1`, for which the Potency is 23.5 µM (active).
In the case of `O=C(NCCCNc1nc(Nc2cccc(NC(=O)N3CCCC3)c2)ncc1I)c1cccs1`, the max response is -18.4% and -12.2%.
Still for that read-out and setting: in the case of `COc1ccc(CC2c3cc(OC)c(OC)cc3CC[N+]2(C)CCC(=O)OCCCCCOC(=O)CC[N+]2(C)CCc3cc(OC)c(OC)cc3C2Cc2ccc(OC)c(OC)c2)cc1OC` (centres undefined) it was 8.81%.
Same read-out and setting: in the case of `C[C@]1(CO)CN(c2cc(C(=O)Nc3ccc4c(c3)-c3c(c(C(N)=O)nn3-c3ccc(F)cc3)CC4)c(Cl)cn2)C[C@@]1(C)CO` it was -20.6%.
Regarding `O=C(NC1CCNCC1)c1[nH]ncc1NC(=O)c1c(Cl)cccc1Cl`, the Potency is 1.32 µM (active) and 2.64 µM (active).
For the compound `C=C1C(=CC=C2CCCC3(C)[C@@H]([C@H](C)C=CC=CC(O)(CC)CC)CC[C@@H]23)C[C@@H](O)C[C@@H]1O` (some centres undefined), the max response was -8.25%.
For `N#Cc1c(O)c2c(-c3ccc(-c4ccccc4O)cc3)csc2[nH]c1=O`, the max response was 42.7%.
The same measure, in the same setting: to `O=C(C=Cc1c(C(=O)O)[nH]c2cc(Cl)cc(Cl)c12)Nc1ccccc1` belongs 20.3%.

(Values after PubChem BioAssay (NCATS).)
